High-throughput results (PubChem)
Sampled rows, rich in hits. Any-hit rate of the full collection: about 1.6%.
KCNQ2 inh – inhibitors of rat KCNQ2 potassium channel. O88943. CHO-K1 KCNQ2, FluxOR thallium flux, 20 min; active compounds read low. B-score at 10 µM. 1.1% of 310,000 active. AID 2156;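 active = fluorescence ratio B-score at most minus 3 library SDs, with starting brightness B-score within 2 library SDs, cut at about -5.5 in these data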
KCNQ2 enhance – KCNQ2 (rat) channel potentiation. 0.54% of 310,000 active. CHO-K1 KCNQ2, FluxOR thallium flux fluorescence; active compounds read high. B-score at 10 µM. O88943;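 active = fluorescence ratio B-score at least 3 SD of library B-scores, with initial fluorescence B-score within 3 of them, cut at about 5.3 in these data; same plate scores as AID 2156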;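 also: B-score of peak minus minimum over baseline fluorescence ratio after K+ and Tl+ stimulus; positive B-score means potentiation of KCNQ2 with more thallium influx and brighter signal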
KCNQ2 block conf – confirmation of rat KCNQ2 potassium channel inhibitors. shares compounds with KCNQ2 inh. KCNQ2-expressing cells, thallium flux, inhibition; active compounds read low. activity change, negative = inhibition, % at 10 µM. 57% of 1,000 active. AID 493025
KCNQ1 spec – human KCNQ1 activity in KCNQ2 inhibitor specificity screen | shares compounds with KCNQ2 inh | KCNQ1-expressing cells, FluxOR thallium flux fluorescence; active compounds read low | activity change, negative = inhibition, % at 10 µM | 15% of 1,000 active | AID 493026;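 active = activity change at least 3 SD of negative controls below their mean in both duplicate wells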;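 also: CHO cells stably transfected with KCNQ1 and depolarized by potassium stimulus; peak minus minimum fluorescence over baseline after thallium addition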
Target sequence (P51787 whole entry, looked up): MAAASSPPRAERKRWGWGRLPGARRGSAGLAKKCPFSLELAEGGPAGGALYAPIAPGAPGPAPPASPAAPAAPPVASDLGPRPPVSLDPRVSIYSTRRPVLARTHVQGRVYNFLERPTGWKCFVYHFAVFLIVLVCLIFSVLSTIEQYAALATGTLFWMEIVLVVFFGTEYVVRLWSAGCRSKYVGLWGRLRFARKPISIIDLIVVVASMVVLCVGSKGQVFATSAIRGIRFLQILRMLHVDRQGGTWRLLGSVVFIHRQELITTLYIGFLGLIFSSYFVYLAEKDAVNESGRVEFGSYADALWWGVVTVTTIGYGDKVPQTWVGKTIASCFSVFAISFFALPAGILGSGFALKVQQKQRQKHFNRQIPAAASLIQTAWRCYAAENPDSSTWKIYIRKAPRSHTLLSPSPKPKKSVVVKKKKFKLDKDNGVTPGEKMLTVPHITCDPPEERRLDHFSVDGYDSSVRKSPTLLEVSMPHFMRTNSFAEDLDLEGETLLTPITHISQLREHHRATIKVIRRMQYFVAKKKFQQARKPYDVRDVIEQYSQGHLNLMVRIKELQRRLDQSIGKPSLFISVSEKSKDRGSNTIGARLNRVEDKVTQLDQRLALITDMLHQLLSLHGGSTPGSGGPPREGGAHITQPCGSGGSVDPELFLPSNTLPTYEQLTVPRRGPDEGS
CHO parental ctr – counter-screen for KCNQ2 inhibitors: effect in parental CHO cells; shares compounds with KCNQ2 inh; thallium flux counter-screen; active compounds read low; activity change, % at 10 µM; 14% of 1,000 active
KCNQ2 inh confirm – blocks rat KCNQ2 current in automated patch clamp. calls only at 10 µM. shares compounds with KCNQ2 inh. AID 588531. 49% of 550 active. KCNQ2-expressing cells
A number is an active result; 0 = inactive; - = no result shown; + = active, no number. Unless noted, no rule for the calls is given here.

SMILES	KCNQ2 inh	KCNQ2 enhance	KCNQ2 block conf	KCNQ1 spec	CHO parental ctr	others
CCC1CN(C)C2Cc3c([nH]c4ccccc34)C(=O)CC1C2C(=O)OC (stereo unspecified)	0	-	-	-	-
COc1ccc2oc(C(=O)OCC(=O)N(Cc3ccccc3)C(C)(C)C)c(C)c2c1	-9.4	0	0	0	0
O=C(NCc1ccccc1)C(c1ccc(F)cc1)N(C(=O)c1csnn1)C1CC1 (stereo unspecified)	0	0	-	-	-
COC(=O)C(Cc1ccc(OC(=O)c2ccccc2Cl)cc1)N1Cc2ccccc2C1=O (stereo unspecified)	0	-	-	-	-
CCN(CC)CCCN(C(=O)c1ccccc1C)c1nc(-c2ccc(OC)cc2)cs1	0	0	-	-	-
O=C(NCCN1C(=O)S/C(=C\c2ccc(Cl)c([N+](=O)[O-])c2)C1=O)C1=COCCO1	0	-	-	-	-
Cc1ccccc1NC(=O)CSc1nc2ccccc2c(=O)n1C	0	0	-	-	-
CN(C)c1ccc(CNCCC(Cc2ccccc2)c2ccco2)cc1 (stereo unspecified)	0	-	-	-	-
CC1=C(C(=O)NC(C)c2ccc3c(c2)OCCO3)C2(CCC(C)CC2)OC1=O (stereo unspecified)	-10	0	-26%	0	0	KCNQ2 inh confirm=+
Cc1ccc(C)c(-n2cc[nH]c2=S)c1	0	0	-	-	-
O=C(Nc1nccs1)c1ccc2ccccc2c1	0	0	-	-	-
O=S(=O)(c1ccc2ccccc2c1)N(CC(O)COCc1ccco1)c1ccccc1 (stereo unspecified)	-8.9	0	-20%	0	0	KCNQ2 inh confirm=+
Cc1cccc(NC(=S)NC(=O)c2cccs2)n1	0	0	-	-	-
O=C(O)Cc1sc(Nc2cccc3ccccc23)nc1-c1ccc(Cl)cc1	-8.2	0	0	0	0
CSc1cccc(CN2CCCC(CO)(Cc3cccc(Cl)c3)C2)c1 (stereo unspecified)	-7	0	0	0	0
CC(C)CCc1noc(CN2CCN(c3ccc(Cl)cn3)CC2)n1	0	-	-	-	-
O=C(Nc1cccc2ccccc12)N(CCO)C1CCS(=O)(=O)C1 (stereo unspecified)	0	-	-	-	-
CCOc1cc(CNCCc2ccc(S(N)(=O)=O)cc2)cc(Cl)c1OCc1ccccc1	-9.4	0	-30%	0	0	KCNQ2 inh confirm=0
CCOCCCNC(=O)Cn1nc(Cc2ccncc2)c2ccccc2c1=O	0	-	-	-	-
N#CC(C#N)=C1C=CC=CN1/C(=C\c1ccccc1)C(=O)c1cccs1	-10	0	0	0	0
Cc1nnc(SC(C)C(=O)NC2CCCc3ccccc32)n1-c1ccccc1 (stereo unspecified)	-6.64	0	-37.0%	0	0	KCNQ2 inh confirm=+
CC(C)CCN1C(=O)c2ccc(C(=O)Nc3ccc(Br)cc3C(=O)O)cc2C1=O	0	0	-	-	-
Cc1[nH]c(C)c(S(=O)(=O)N2CCN(c3cccc(Cl)c3)CC2)c1C(=O)N1CCCCC1	0	-	-	-	-
O=C(Nc1ccccc1)N1N=C(c2ccc(F)cc2)CC1c1ccc(F)cc1 (stereo unspecified)	-6.72	0	0	0	0
COc1cc(OC)cc(C(=O)Nc2cccnc2)c1	0	0	-	-	-
SMILES	KCNQ2 inh	KCNQ2 enhance	KCNQ2 block conf	KCNQ1 spec	CHO parental ctr	others
COc1cccc(OC)c1OCCCOc1c(OC)cccc1OC	0	-	-	-	-
CN(C)c1nc(NCc2ccccc2)nc(SCC(=O)Nc2ccccc2)n1	0	0	-	-	-
CS(=O)(=O)N1CCN(C(=O)Nc2ccccc2)CC1	0	0	-	-	-
CS(=O)(=O)N(CC(=O)Nc1cccc([N+](=O)[O-])c1)c1ccccc1	0	0	-	-	-
COc1ccc(/C=C/C(=O)N(Cc2ccccc2)c2ccccn2)cc1OC	-7.7	0	-18%	0	0	KCNQ2 inh confirm=+
COc1nnc(-c2ccc(N3CCOCC3)c(NC(=O)C3CCCCC3)c2)c2ccccc12	0	-	-	-	-
O=C(OCC(=O)N(C1CCCCC1)C1CCCCC1)c1ccccc1O	-7.3	0	-36%	0	0	KCNQ2 inh confirm=+
CC(C)(C)N1CC(c2nc3ccccc3n2Cc2ccc(Cl)cc2)CC1=O (stereo unspecified)	-7.1	0	-27%	0	0	KCNQ2 inh confirm=+
COC(=O)c1ccc(CSc2nc3ccc(S(=O)(=O)N4CCOCC4)cc3[nH]2)cc1	0	-	-	-	-
CCn1c(C)c(C)c2cc(C(=O)N3CCN(c4ccccc4)CC3)ccc21	-6.9	0	0	0	0
O=[N+]([O-])c1c(NCCO)cc(N2CCCCCC2)c2nonc12	0	-	-	-	-
CC1CCC(NC(=O)c2ccc(COc3ccccc3)o2)CC1 (stereo unspecified)	0	-	-	-	-
Cc1nc2ncnn2c(N2CCN(C(=O)Cc3cccs3)CC2)c1C	0	-	-	-	-
COCC(C)NC(=O)C1CC(c2cccc(Br)c2)=NO1 (stereo unspecified)	0	-	-	-	-
CCCCN(CC)C(=O)Cn1ncc2c3ccccc3n(CCC)c2c1=O	0	-	-	-	-
Cc1cc(C)cc(NC(=O)C(OC(=O)Cn2cnc3c2c(=O)n(C)c(=O)n3C)c2ccccc2)c1 (stereo unspecified)	-9	0	-24%	0	0	KCNQ2 inh confirm=0
CC12CC(NC(=O)N1c1cccc(C(=O)N3CCN(c4ccccc4)CC3)c1)c1ccccc1O2 (stereo unspecified)	-7.3	0	0	0	0
COC(=O)c1cc(F)c(-n2cncn2)c(F)c1	0	0	-	-	-
CC(C)CCNC(=O)c1ccc(CSCc2cccc(F)c2)o1	0	-	-	-	-
COc1ccc(/C=C/c2nnc(NC(=O)COc3ccc(C)cc3)s2)cc1	0	0	-	-	-
Oc1ccccc1N=Nc1nc(-c2ccccc2)c(-c2ccccc2)[nH]1	-6.6	0	0	0	0
NC(=O)C1CCN(CC(=O)NC2CCCc3ccccc32)CC1 (stereo unspecified)	0	0	-	-	-
CC(NC(=O)COc1ccccc1-c1ccccc1)c1ccccc1 (stereo unspecified)	-6.9	0	-34%	-30%	-24%	KCNQ2 inh confirm=+
CCn1cc(/C=C(\NC(=O)c2ccccc2F)C(=O)NCCCn2ccnc2)c2ccccc21	0	0	-	-	-
O=C(COC(=O)CSc1ccc2ccccc2c1Br)NC1CC1	0	0	-	-	-
SMILES	KCNQ2 inh	KCNQ2 enhance	KCNQ2 block conf	KCNQ1 spec	CHO parental ctr	others
CC(=O)C(Cc1ccccc1)NC(=O)CN(C)Cc1ccccc1Cl (stereo unspecified)	-8.5	0	0	0	0
Cc1cc2oc(C(=O)N(Cc3ccc(N(C)C)cc3)CC3CCCO3)c(C)c2cc1C (stereo unspecified)	-8.6	0	-37%	-36%	-34%	KCNQ2 inh confirm=+
CC1=C(C(N)=O)C(c2cccs2)n2nc(-c3cccc(C)c3)nc2N1 (stereo unspecified)	0	0	-	-	-
CCn1cnc2c1c(=O)n(Cc1csc(-c3ccccc3)n1)c(=O)n2Cc1ccccc1	-9.4	0	-16%	0	0	KCNQ2 inh confirm=0
Cc1ccc(NC(=O)C2CCCC2)c(Br)c1	0	0	-	-	-
CCCCCCC1CCC(C(=O)N2CCOCC2)CC1 (stereo unspecified)	0	0	-	-	-
Cc1ccc(S(=O)(=O)Nc2c(C)nn(C)c2C)c(C)c1	0	-	-	-	-
CCc1ccc(C(=O)c2ccccc2C(=O)O)s1	0	-	-	-	-
Cc1cccc(COCC(Cc2ccccc2)N2CCN(C(=O)c3ccc(Cl)c(Cl)c3)CCC2=O)c1 (stereo unspecified)	0	-	-	-	-
